Experimental data as given in the supplement of paper PMC10849652.
Targets with a hit are over-represented here; the source holds about 8,800 in all. About 0.5% of all pairs of compound and target were hits. Values without a mark were called inactive.

Experiments:
Test in all cases: log2 fold change, soluble protein after heating vs DMSO (PISA); higher = thermal stabilisation; K562 lysate, 10 uM; active = over 0.2 and 3.5 SD of the protein, either way, in both replicates (recomputed)
vemurafenib = compound: CCCS(=O)(=O)Nc1ccc(F)c(C(=O)c2c[nH]c3ncc(-c4ccc(Cl)cc4)cc23)c1F [vemurafenib]
Outline: (§1)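 Soluble protein was defined as the supernatant remaining after 21,000xg for 90 min, following pooling of heated aliquots and adjustment to 0.5% NP-40 at 4°C. Before that, crude K562 extract at 1 mg/mL protein in PBS pH 7.4 with 1 mM MgCl2 was treated with 10 μM compound for 30 min and heated for 3 min across 48°C-58°C. Quantification used TMTpro 16plex LC-MS/MS with channel sums equalised, and values are log-two fold changes in thermal stability relative to solvent controls from duplicates.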

[1] = compound: CCCS(=O)(=O)Nc1ccc(F)c(C(=O)c2c[nH]c3ncc(Cl)cc23)c1F
Outline: as §1

barasertib = compound: CCN(CCCOc1ccc2c(Nc3cc(CC(=O)Nc4cccc(F)c4)[nH]n3)ncnc2c1)CCOP(=O)(O)O [barasertib]
Outline: as §1

[2] = compound: CC[C@@H]1C(=O)N(C)c2cnc(Nc3ccc(C(=O)NC4CCN(C)CC4)cc3OC)nc2N1C1CCCC1
Outline: as §1

volasertib = compound: CC[C@@H]1C(=O)N(C)c2cnc(Nc3ccc(C(=O)N[C@H]4CC[C@H](N5CCN(CC6CC6)CC5)CC4)cc3OC)nc2N1C(C)C [volasertib]
Outline: as §1

[3] = compound: CCn1c(C(=O)N(C2CC2)C2CC2)cc2c3c(ncn3C)c(Nc3cc(C)n(C)n3)nc21
Outline: as §1

[4] = compound: CCn1cc(-c2ccnc3[nH]c(-c4cccc(CN(C)C)c4)cc23)c(-c2ccc(NC(=O)N(C)C)cc2)n1
Outline: as §1

[5] = compound: CN1CCC(CNc2ccc3ncc(-c4cccc(OC(F)(F)F)c4)n3n2)CC1
Outline: as §1

saracatinib = compound: CN1CCN(CCOc2cc(OC3CCOCC3)c3c(Nc4c(Cl)ccc5c4OCO5)ncnc3c2)CC1 [saracatinib]
Outline: as §1

sotrastaurin = compound: CN1CCN(c2nc(C3=C(c4c[nH]c5ccccc45)C(=O)NC3=O)c3ccccc3n2)CC1 [sotrastaurin]
Outline: as §1

alvocidib = compound: CN1CC[C@H](c2c(O)cc(O)c3c(=O)cc(-c4ccccc4Cl)oc23)[C@H](O)C1 [alvocidib]
Outline: as §1

Tubastatin A = compound: CN1CCc2c(c3ccccc3n2Cc2ccc(C(=O)NO)cc2)C1 [Tubastatin A]
Outline: as §1

[6] = compound: CNC(=O)C1=CC=CC=C1NC2=NC(=NC=C2Cl)NC3=C(C=C(C=C3)N4CCOCC4)OC
Outline: as §1

defactinib = compound: CNC(=O)c1ccc(Nc2ncc(C(F)(F)F)c(NCc3nccnc3N(C)S(C)(=O)=O)n2)cc1 [defactinib]
Outline: as §1

[7] = compound: CNc1nc(-c2ccc3c(N)n[nH]c3c2)cc(N2C[C@@H](C(=O)NC3CCCCC3)CC[C@H]2C)n1
Outline: as §1

encorafenib = compound: COC(=O)N[C@@H](C)CNc1nccc(-c2cn(C(C)C)nc2-c2cc(Cl)cc(NS(C)(=O)=O)c2F)n1 [encorafenib]
Outline: as §1

[8] = compound: COC(=O)[C@H](CCSC)NC(=O)C1=C(C=C(C=C1)NC[C@H](CS)N)C2=CC=CC=C2
Outline: as §1

alisertib = compound: COc1cc(Nc2ncc3c(n2)-c2ccc(Cl)cc2C(c2c(F)cccc2OC)=NC3)ccc1C(=O)O [alisertib]
Outline: as §1

[9] = compound: COc1cc2nc(-c3cc(F)ccc3O)nc(N[C@@H]3CNC[C@H]3C(C)(C)O)c2cc1OC
Outline: as §1

gefitinib = compound: COc1cc2ncnc(Nc3ccc(F)c(Cl)c3)c2cc1OCCCN1CCOCC1 [gefitinib]
Outline: as §1

UniProt P23219, sequence (P23219 whole entry, looked up): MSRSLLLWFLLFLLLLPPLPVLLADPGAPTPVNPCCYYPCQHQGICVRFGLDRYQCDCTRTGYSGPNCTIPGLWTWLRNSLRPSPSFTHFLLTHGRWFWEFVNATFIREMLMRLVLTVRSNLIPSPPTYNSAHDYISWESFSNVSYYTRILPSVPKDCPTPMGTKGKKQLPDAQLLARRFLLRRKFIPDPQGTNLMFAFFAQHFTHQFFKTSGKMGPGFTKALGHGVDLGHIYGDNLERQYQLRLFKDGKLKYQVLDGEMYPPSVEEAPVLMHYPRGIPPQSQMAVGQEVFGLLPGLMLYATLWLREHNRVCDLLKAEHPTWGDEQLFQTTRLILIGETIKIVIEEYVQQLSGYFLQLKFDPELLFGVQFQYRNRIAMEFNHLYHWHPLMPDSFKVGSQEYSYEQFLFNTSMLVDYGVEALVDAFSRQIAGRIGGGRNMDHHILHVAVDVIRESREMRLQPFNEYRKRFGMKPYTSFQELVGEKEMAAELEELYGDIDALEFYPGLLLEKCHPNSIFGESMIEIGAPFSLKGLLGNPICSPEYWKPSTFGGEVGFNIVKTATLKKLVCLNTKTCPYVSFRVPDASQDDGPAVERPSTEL
UniProt Q9NXJ5, sequence (Q9NXJ5 whole entry, looked up): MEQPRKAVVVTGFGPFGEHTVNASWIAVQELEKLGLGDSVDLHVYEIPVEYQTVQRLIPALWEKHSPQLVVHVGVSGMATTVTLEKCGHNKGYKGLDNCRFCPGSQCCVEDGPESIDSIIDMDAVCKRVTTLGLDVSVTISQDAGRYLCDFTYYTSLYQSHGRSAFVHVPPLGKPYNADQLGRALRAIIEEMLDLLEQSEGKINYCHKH
UniProt P28340, sequence (P28340 whole entry, looked up): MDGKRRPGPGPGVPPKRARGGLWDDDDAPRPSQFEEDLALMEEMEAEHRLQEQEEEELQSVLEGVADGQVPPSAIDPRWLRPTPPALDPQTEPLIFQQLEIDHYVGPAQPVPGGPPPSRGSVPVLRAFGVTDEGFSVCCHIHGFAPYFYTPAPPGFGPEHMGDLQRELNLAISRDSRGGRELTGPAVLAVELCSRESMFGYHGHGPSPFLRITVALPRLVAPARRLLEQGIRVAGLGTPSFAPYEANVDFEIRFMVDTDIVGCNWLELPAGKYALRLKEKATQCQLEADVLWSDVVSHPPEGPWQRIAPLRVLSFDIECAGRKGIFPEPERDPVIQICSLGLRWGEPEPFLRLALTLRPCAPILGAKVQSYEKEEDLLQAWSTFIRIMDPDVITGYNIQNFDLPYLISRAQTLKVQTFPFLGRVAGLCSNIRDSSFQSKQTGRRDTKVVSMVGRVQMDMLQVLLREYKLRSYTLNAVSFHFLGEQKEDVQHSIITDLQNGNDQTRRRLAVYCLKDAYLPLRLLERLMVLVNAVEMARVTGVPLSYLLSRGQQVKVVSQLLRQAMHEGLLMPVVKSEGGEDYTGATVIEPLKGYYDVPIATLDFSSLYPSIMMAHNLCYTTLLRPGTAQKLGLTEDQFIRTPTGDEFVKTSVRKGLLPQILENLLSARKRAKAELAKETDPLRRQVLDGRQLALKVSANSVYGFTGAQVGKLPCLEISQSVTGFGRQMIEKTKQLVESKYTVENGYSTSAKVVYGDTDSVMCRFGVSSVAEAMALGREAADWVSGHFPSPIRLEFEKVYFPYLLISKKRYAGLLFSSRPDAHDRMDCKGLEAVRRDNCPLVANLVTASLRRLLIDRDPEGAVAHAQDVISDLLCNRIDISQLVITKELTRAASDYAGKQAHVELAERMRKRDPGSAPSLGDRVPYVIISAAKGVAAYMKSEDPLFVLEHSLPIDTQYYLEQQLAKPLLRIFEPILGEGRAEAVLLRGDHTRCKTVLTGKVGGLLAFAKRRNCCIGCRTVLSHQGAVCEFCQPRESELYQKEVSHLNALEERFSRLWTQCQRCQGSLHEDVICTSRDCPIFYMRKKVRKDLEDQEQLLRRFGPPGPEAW
UniProt Q9NVM4, sequence (Q9NVM4 whole entry, looked up): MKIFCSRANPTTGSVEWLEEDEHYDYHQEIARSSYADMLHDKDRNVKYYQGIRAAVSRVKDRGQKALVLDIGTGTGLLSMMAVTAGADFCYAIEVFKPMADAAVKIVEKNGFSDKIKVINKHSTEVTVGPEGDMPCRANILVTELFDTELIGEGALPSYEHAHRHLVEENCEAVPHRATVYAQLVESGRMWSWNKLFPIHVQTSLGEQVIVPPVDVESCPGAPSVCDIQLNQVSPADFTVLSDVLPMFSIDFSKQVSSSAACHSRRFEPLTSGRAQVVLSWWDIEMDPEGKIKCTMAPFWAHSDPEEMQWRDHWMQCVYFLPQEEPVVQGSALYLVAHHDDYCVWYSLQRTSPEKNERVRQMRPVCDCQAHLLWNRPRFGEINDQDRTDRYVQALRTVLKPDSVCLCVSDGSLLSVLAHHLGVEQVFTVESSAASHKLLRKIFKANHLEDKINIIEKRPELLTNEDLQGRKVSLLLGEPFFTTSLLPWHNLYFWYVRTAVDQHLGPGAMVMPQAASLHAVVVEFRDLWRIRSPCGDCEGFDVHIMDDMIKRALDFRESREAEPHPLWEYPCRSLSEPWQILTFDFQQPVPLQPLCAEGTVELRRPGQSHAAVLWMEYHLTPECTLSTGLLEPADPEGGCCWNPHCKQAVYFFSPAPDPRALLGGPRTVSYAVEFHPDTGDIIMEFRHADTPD
UniProt P46020, sequence (P46020 whole entry, looked up): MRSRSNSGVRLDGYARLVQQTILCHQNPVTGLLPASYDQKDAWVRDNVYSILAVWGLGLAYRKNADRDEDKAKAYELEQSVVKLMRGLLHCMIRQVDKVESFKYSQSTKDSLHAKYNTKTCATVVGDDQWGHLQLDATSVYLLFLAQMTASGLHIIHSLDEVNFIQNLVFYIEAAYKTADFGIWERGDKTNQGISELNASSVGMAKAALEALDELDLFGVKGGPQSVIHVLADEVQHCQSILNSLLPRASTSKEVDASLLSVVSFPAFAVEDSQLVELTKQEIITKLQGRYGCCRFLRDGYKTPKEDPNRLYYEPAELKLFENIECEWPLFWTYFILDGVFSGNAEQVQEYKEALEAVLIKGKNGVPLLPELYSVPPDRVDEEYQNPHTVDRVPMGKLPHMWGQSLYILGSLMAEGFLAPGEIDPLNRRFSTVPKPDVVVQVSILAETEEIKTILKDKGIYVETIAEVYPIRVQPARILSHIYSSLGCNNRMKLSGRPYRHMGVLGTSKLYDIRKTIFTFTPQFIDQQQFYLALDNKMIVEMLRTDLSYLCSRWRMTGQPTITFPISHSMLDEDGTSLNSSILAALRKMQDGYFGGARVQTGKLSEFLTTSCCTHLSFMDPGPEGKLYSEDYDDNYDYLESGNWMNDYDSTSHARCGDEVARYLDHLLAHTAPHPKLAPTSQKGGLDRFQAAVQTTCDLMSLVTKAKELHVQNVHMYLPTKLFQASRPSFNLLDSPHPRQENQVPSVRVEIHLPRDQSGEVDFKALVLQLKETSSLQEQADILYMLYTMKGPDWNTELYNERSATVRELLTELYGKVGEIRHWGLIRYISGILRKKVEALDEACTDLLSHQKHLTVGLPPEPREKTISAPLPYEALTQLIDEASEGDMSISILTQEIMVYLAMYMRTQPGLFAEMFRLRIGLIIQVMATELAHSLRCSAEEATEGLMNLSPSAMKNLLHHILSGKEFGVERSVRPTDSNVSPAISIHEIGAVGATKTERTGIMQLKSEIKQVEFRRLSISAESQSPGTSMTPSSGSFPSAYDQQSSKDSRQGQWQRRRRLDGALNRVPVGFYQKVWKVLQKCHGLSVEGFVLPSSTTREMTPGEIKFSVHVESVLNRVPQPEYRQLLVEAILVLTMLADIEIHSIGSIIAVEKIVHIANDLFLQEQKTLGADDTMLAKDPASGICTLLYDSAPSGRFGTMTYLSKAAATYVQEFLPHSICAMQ
UniProt O00625, sequence (O00625 whole entry, looked up): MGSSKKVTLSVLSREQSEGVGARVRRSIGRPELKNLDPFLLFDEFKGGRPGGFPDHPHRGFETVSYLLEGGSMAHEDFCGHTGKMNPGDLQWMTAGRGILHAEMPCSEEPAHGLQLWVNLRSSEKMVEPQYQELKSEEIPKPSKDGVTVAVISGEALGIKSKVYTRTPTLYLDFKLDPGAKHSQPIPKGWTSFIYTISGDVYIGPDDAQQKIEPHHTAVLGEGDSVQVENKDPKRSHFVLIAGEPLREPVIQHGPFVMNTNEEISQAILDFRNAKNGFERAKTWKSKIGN
UniProt Q9H2H8, sequence (Q9H2H8 whole entry, looked up): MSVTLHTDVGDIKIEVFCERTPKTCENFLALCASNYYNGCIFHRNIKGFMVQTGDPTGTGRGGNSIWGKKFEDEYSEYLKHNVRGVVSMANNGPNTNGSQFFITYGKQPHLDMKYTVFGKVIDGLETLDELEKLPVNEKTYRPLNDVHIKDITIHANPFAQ
UniProt Q9BTU6, sequence (Q9BTU6 whole entry, looked up): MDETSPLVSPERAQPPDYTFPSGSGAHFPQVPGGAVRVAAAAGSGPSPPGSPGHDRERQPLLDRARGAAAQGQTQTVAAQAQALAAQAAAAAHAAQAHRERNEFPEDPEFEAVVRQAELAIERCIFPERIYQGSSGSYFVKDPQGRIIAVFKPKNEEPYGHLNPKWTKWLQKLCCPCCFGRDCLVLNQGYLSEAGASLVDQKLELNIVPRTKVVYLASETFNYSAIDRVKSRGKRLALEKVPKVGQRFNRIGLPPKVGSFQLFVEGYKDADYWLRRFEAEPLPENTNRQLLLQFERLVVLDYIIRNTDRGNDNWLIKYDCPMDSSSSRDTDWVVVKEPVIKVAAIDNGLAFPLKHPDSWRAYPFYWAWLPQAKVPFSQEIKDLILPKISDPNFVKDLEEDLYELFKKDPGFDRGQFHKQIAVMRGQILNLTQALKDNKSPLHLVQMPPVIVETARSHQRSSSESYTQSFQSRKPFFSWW
UniProt Q9UHV9, sequence (Q9UHV9 whole entry, looked up): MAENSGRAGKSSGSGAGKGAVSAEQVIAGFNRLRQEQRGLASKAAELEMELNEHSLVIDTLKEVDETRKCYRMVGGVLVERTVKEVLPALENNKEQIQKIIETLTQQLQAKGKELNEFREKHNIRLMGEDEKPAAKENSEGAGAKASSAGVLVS

Row | Target | log2 fold change (vemurafenib) | log2 fold change [1] | log2 fold change (barasertib) | log2 fold change [2] | log2 fold change (volasertib) | log2 fold change [3] | log2 fold change [4] | log2 fold change [5] | log2 fold change (saracatinib) | log2 fold change (sotrastaurin) | log2 fold change (alvocidib) | log2 fold change (Tubastatin A) | log2 fold change [6] | log2 fold change (defactinib) | log2 fold change [7] | log2 fold change (encorafenib) | log2 fold change [8] | log2 fold change (alisertib) | log2 fold change [9] | log2 fold change (gefitinib)
1 | PGPEP1 (UniProt Q9NXJ5) | 0.021 | 0.022 | -0.036 | -0.091 | -0.027 | 0.036 | -0.096 | 0.03 | 0 | -0.056 | 0.05 | -0.182 | 0.012 | -0.032 | -0.055 | 0.02 | 0.057 | -0.045 | 0.01 | -0.06
2 | PI4K2A (UniProt Q9BTU6) | -0.025 | 0.037 | 0.041 | -0.009 | -0.027 | 0.004 | 0.019 | 0.042 | -0.037 | 0.102 | -0.006 | -0.037 | 0.021 | -0.023 | 0.012 | 0.022 | -0.092 | -0.008 | -0.056 | 0.021
3 | POLR2F (UniProt P61218) | 0.077 | -0.018 | 0.034 | -0.043 | 0.036 | 0.078 | 1.25 (active) | -0.211 | -0.042 | 0.02 | 0.272 | -0.07 | 0.031 | 0.085 | 0.2 | -0.036 | -0.02 | 0.065 | 0.003 | -0.097
4 | PPIL3 (UniProt Q9H2H8) | 0.048 | -0.017 | 0.099 | -0.004 | -0.007 | 0.027 | 0.067 | 0.021 | 0.004 | -0.03 | -0.105 | -0.044 | 0 | -0.115 | 0.012 | 0.011 | 0.008 | -0.033 | 0.018 | -0.02
5 | PWP2 (UniProt Q15269) | 0.033 | 0.045 | 0.044 | 0.006 | -0.013 | 0.018 | 0.015 | -0.038 | 0.015 | 0.052 | -0.014 | -0.073 | 0.027 | 0.042 | 0.061 | 0.035 | -0.033 | 0.004 | -0.007 | -0.057
6 | PIR (UniProt O00625) | -0.023 | 0.098 | -0.005 | 0.025 | 0.019 | -0.055 | 0.205 | -0.024 | -0.006 | -0.028 | 0.006 | 0.019 | -0.011 | -0.032 | 0.012 | 0.003 | -0.07 | 0.016 | -0.008 | -0.012
7 | PCF11 (UniProt O94913) | 0.042 | 0.012 | 0.015 | 0.02 | -0.029 | -0.045 | 0.081 | -0.018 | -0.003 | 0.006 | -0.018 | -0.12 | 0.002 | 0.041 | 0.078 | 0.036 | -0.021 | 0.009 | 0.042 | 0.002
8 | POLD1 (UniProt P28340) | 0.01 | 0.053 | -0.011 | -0.021 | -0.005 | 0.035 | 0.028 | -0.043 | 0.01 | 0.015 | 0.012 | -0.075 | 0.035 | 0.027 | 0.011 | 0.008 | 0.074 | 0.007 | 0.007 | -0.036
9 | PRIM2 (UniProt P49643) | 0.025 | 0.04 | -0.005 | -0.034 | -0.048 | 0.019 | -0.027 | -0.046 | -0.03 | 0.02 | -0.008 | -0.138 | 0.033 | -0.01 | 0.009 | -0.002 | 0.035 | -0.017 | -0.009 | 0.01
10 | PXMP4 (UniProt Q9Y6I8) | 0.343 | 0.114 | 0.04 | -0.035 | -0.039 | 0.064 | -0.246 | 0.006 | 0.036 | 0.025 | 0 | -0.015 | 0.012 | -0.028 | 0.736 (active) | 0.033 | 0.092 | -0.039 | -0.009 | -0.039
11 | PFDN2 (UniProt Q9UHV9) | -0.049 | 0 | 0.064 | -0.022 | 0.029 | 0.082 | 0.471 (active) | -0.049 | 0.009 | 0.039 | 0.063 | 0.01 | -0.035 | 0.026 | -0.012 | 0.05 | -0.025 | 0.033 | 0.007 | 0.012
12 | PHKA1 (UniProt P46020) | -0.021 | 0.009 | 0.089 | 0.044 | -0.074 | 0.074 | -0.067 | 0.079 | -0.009 | -0.019 | 0.047 | -0.073 | 0.168 | 0.08 | -0.029 | 0.004 | 0.065 | -0.014 | 0.084 | 0.041
13 | PTGS1 isoform 6 (UniProt P23219) | 0.058 | 0.076 | 0.039 | 0.005 | -0.022 | -0.012 | -0.279 (active) | 0.134 | -0.033 | 0.065 | -0.154 | 0.023 | -0.052 | -0.119 | -0.057 | -0.008 | 0.027 | -0.051 | 0.021 | -0.011
14 | PRMT7 (UniProt Q9NVM4) | 0.058 | -0.006 | 0.018 | -0.02 | 0.001 | -0.013 | 0.013 | 0.003 | 0.045 | 0.009 | 0.017 | -0.069 | 0.024 | -0.047 | 0.002 | 0.012 | 0.286 (active) | -0.015 | 0.007 | 0
15 | PCBP2 (UniProt H3BRU6) | 0.13 | -0.031 | -0.115 | 0.085 | 0.036 | -0.082 | -0.041 | 0.047 | 0.1 | 0.179 | 0.033 | -0.116 | 0.082 | 0.061 | 0.018 | 0.04 | 0.017 | -0.023 | 0.072 | -0.145
16 | PICALM (UniProt H0YEH1) | 0.05 | -0.094 | -0.018 | -0.008 | -0.011 | -0.014 | -0.54 (active) | 0.248 | 0.056 | 0.126 | -0.206 | 0.126 | 0.098 | 0.006 | 0 | -0.038 | 0.098 | 0.049 | -0.042 | -0.036
